Sampled rows, rich in hits. Any-hit rate of the full collection: about 2.8%.
WRN helicase inh-1 = WRN helicase (human) inhibition; AID 651768; WRN helicase unwinding, fluorescent forked duplex, kinetic; Potency, µM (top dose mostly 114 µM), inactives show top-dose activity change, negative = inhibition, hits mostly inhibitors; Q14191; 0.46% of 360,000 active; further: potency means the concentration at half of the fitted maximal effect; on the % scale 0 is the no-effect control and ±100 the full control effect; nearly all actives have a fitted effect of over 55% in size
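Enzyme (20 nM final) and test compound sit together 15 min at room temperature before substrate addition. Substrate is a single-forked duplex oligonucleotide (100 nM) labelled with fluorophore and quencher, with 2 mM ATP; helicase unwinding raises red fluorescence, read kinetically.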
POLB inh = inhibitors of human DNA polymerase beta; AID 485314; Potency, µM (top dose mostly 114 µM), for inactives: at the top dose activity change, negative = inhibition, hits mostly inhibitors; 1.3% of 340,000 active; P06746; Pol beta primer extension/strand displacement, fluorescence kinetic; further: potency means the concentration at half of the fitted maximal effect; on the % scale 0 is the no-effect control and ±100 the full control effect
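Enzyme-only controls used 10 nM Pol beta; buffer lacking enzyme served as negative control. Compound preincubated 15 min, then 50 nM substrate added; 0 and 10 min reads at room temperature.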
PI5P4K alpha inh = PI5P4K alpha (human) kinase inhibition | 1.2% of 330,000 active | PI5P4Kalpha enzyme, ADP-Glo luminescence, 60 min; stronger effect = lower value | max response, % | P48426; active means max response of -50% or lower; inconclusive means between -30% and -50%; inactive means -30% or higher; further: value at the top dose of about 77 µM; on the % scale 0 is the no-effect control and ±100 the full control effect
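ADP-Glo luminescence end-point after a 60 min room-temperature kinase reaction. PI5P4Kalpha and substrate in HEPES pH 7.4 buffer with EGTA, 0.1% CHAPS and 5% DMSO; ATP at 5 microM final.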
Pol iota inh = DNA polymerase iota (human) inhibition | Potency, µM (series often up to 115 µM), without a hit: at the top dose activity, negative = inhibition, actives largely listed as inhibitors | 1% of 390,000 active | Pol iota fluorescent replication assay, 10 min; further: potency means the concentration at half of the fitted maximal effect
Target sequence (Q9UNA4 whole entry, looked up): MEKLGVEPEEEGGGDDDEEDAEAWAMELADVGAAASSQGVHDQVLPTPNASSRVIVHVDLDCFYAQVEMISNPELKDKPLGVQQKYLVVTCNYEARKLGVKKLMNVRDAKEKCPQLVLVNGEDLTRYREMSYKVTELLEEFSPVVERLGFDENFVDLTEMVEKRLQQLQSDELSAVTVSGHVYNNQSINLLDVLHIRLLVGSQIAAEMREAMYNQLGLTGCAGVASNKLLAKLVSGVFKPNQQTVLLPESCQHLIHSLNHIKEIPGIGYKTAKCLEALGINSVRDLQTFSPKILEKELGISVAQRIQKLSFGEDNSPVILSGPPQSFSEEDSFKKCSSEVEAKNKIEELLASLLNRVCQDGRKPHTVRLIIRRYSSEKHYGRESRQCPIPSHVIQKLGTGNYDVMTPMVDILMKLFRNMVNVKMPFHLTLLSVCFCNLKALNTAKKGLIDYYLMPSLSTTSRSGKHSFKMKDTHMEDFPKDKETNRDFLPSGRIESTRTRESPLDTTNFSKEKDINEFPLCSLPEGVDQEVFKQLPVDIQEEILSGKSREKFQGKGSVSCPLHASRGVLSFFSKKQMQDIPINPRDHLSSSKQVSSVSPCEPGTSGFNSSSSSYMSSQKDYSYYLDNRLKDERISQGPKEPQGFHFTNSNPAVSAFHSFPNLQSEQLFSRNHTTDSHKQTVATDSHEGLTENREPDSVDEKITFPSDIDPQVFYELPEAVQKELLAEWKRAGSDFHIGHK
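Pol iota at 10 nM preincubated 15 min with compounds at room temperature; reaction started with fluorescent substrate, 50 nM final. Fluorescence read kinetically at 0 and 10 min; buffer-only wells as negative control.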
Pol kappa inh-1 = inhibitors of human DNA polymerase kappa. Q9UBT6. purified Pol kappa, fluorescent DNA synthesis assay, 10 min. Potency, µM (titrated, usually from 107 µM), inactives show at the top dose activity, negative = inhibition, usual class: inhibitors. 0.53% of 400,000 active. AID 588579; further: potency means the concentration at half of the fitted maximal effect; on the % scale 0 is the no-effect control and ±100 the full control effect
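First, compounds were pin-transferred onto 10 nM Pol kappa. After 15 min at room temperature, substrate was added to 50 nM final. Fluorescence was then measured kinetically at 0 and 10 min.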
Pol eta inh-1 = blocks human DNA polymerase eta activity | Q9Y253 | recombinant Pol eta, fluorescent DNA replication assay | AID 588591 | 1.2% of 390,000 active | Potency, µM (doses to about 114 µM), without a hit: at the highest dose activity change, negative = inhibition, actives largely listed as inhibitors; further: potency means the concentration at half of the fitted maximal effect; on the % scale 0 is the no-effect control and ±100 the full control effect
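Pol eta (10 nM) was preincubated with compounds for 15 min at room temperature, after which fluorescent replication substrate (50 nM final) was added to start the reaction. Fluorescence was read kinetically at 0 and 10 min.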
PGK validate = blocks T. brucei phosphoglycerate kinase. Potency, µM (top dose mostly 57.5 µM), for inactives: at the highest dose activity change, negative = inhibition, usual class: inhibitors. shares compounds with Pol kappa inh-1. 79% of 500 active. TbPGK coupled GAPDH assay, Kinase-Glo luminescence. AID 686980; further: potency means the concentration at half of the fitted maximal effect; on the % scale 0 is the no-effect control and ±100 the full control effect; nearly all actives have a fitted effect of over 65% in size
Pol iota confirm = Confirm cherry-picked inhibitors of human polymerase iota. shares compounds with Pol kappa inh-1. Pol iota primer extension, TAMRA/BHQ fluorescence. Potency, µM, most hits filed as inhibitors. AID 720496. 77% of 1,500 active; further: potency means the concentration at half of the fitted maximal effect
Pol kappa inh-2 = Pol kappa (human) inhibition, cherry-pick confirmation. shares compounds with Pol eta inh-1. AID 720501. Potency, µM, actives largely listed as inhibitors. purified Pol-kappa, fluorescent strand-displacement substrate. 76% of 920 active; further: potency means the concentration at half of the fitted maximal effect
Pol eta inh-2 = confirmation of human DNA polymerase eta inhibitors; shares compounds with Pol eta inh-1; Pol eta primer extension, TAMRA/BHQ fluorescence, 10 min; Potency, µM, actives largely listed as inhibitors; 64% of 2,600 active; AID 720502; further: potency means the concentration at half of the fitted maximal effect
WRN helicase inh-2 = WRN helicase inhibition, cherry-pick retest; WRN helicase DNA unwinding, fluorescence kinetic; shares compounds with WRN helicase inh-1; AID 720497; 63% of 610 active; Potency, µM (titrated, usually from 57.1 µM), without a hit: at the highest dose activity, negative = inhibition, most hits filed as inhibitors; further: potency means the concentration at half of the fitted maximal effect; nearly all actives have a fitted effect of over 65% in size
TO DNA binding = binds DNA, flagged in WRN inhibitor counterscreen. shares compounds with WRN helicase inh-1. thiazole orange DNA binding displacement, fluorescence. Potency, µM (series often up to 57.1 µM), for the others: top-dose activity change, negative = inhibition, most hits filed as inhibitors. 10% of 610 active;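 further: drop in dye fluorescence marks compound binding to DNA; potency means the concentration at half of the fitted maximal effect; on the % scale 0 is the no-effect control and ±100 the full control effect; nearly all actives have a fitted effect of over 60% in size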
BLM counter = counter-screen for WRN helicase inhibitors: human BLM helicase inhibition. shares compounds with WRN helicase inh-1. Potency, µM (highest dose often 57.1 µM), for the others: at the highest dose activity change, negative = inhibition, hits mostly inhibitors. 60% of 610 active. Recombinant BLM helicase DNA unwinding, red fluorescence. AID 720503; further: potency means the concentration at half of the fitted maximal effect; nearly all actives have a fitted effect of over 60% in size
Starred values were filed as active, the others as inactive. Unless noted, the call rests on the fitted dose curve; in most records, active means well fitted curve in the direction sought with a large enough effect; inconclusive means small, poorly fitted or top-dose-only effect, or another doubt; inactive means no such curve, though single readings can be large; an effect the other way counts as inactive or inconclusive.

`CC(=O)c1ccc(Sc2nnnn2-c2ccccc2)c([N+](=O)[O-])c1` gave WRN helicase inh-1 -3.3%, POLB inh -6.6%, PI5P4K alpha inh -6.4, Pol iota inh -11.8%, Pol kappa inh-1 -24.4% and Pol eta inh-1 inconclusive.
O=C(O)c1cc(-c2ccc(/C=C3\NC(=O)N(c4ccc(Cl)cc4)C3=O)o2)ccc1Cl was read as WRN helicase inh-1 35.5µM*, POLB inh 6.31µM*, PI5P4K alpha inh inconclusive, Pol iota inh 10µM*, Pol kappa inh-1 10µM*, Pol eta inh-1 3.55µM*, PGK validate 20.6µM*, Pol iota confirm 21.2*, Pol kappa inh-2 16.8*, Pol eta inh-2 5.36*, WRN helicase inh-2 6.81µM*, TO DNA binding inconclusive and BLM counter 24.1µM*.
CCN(c1ccccc1)S(=O)(=O)c1cc(C(=O)OCC(=O)c2c(N)n(C)c(=O)n(C)c2=O)ccc1C was read as WRN helicase inh-1 31.6µM*, PI5P4K alpha inh -25.5, Pol iota inh 25.1µM*, Pol kappa inh-1 inconclusive, Pol eta inh-1 4.47µM*, Pol iota confirm 29.9*, Pol kappa inh-2 11.9*, Pol eta inh-2 26.9*, WRN helicase inh-2 24.1µM*, TO DNA binding inconclusive and BLM counter 7.64µM*.
`COc1ccc(NC(=O)c2cc(C3CCCCN3C(=O)c3ccc4c(c3)CCO4)on2)c(C)c1` (stereo unspecified) gave WRN helicase inh-1 -3.2% and PI5P4K alpha inh -2.1.
Screening CN1/C(=C/C=C/c2n(C)c3cc([N+](=O)[O-])c([N+](=O)[O-])cc3[n+]2C)C(C)(C)c2ccccc21 returned WRN helicase inh-1 inconclusive, PI5P4K alpha inh inconclusive, Pol eta inh-1 inconclusive and PGK validate inconclusive.
C=C(C)C(=O)Nc1cccc(C2=NOC3(C2)C[C@@H](C(N)=O)N(C(=O)CC(c2ccccc2)c2ccccc2)C3)c1 (stereo partly specified) was read as WRN helicase inh-1 inconclusive, POLB inh 12.6µM*, PI5P4K alpha inh inconclusive, Pol iota inh inconclusive, Pol kappa inh-1 35.5µM*, Pol eta inh-1 3.98µM*, PGK validate 3.26µM*, Pol iota confirm 75.2* and Pol eta inh-2 30.1*.
For O=C(c1c(F)cccc1F)N(C1CCCCC1)C1CCCCC1 the results were WRN helicase inh-1 2.4%, POLB inh 8.3%, PI5P4K alpha inh 1.2, Pol iota inh 19.5%, Pol kappa inh-1 -4.2% and Pol eta inh-1 -5.6%.
For O=C(N/N=C/c1cc(Cl)cc([N+](=O)[O-])c1O)NC12CC3CC(CC(C3)C1)C2 the results were WRN helicase inh-1 44.7µM*, POLB inh 14.1µM*, PI5P4K alpha inh -69.0*, Pol iota inh 10.8%, Pol kappa inh-1 -0.3%, Pol eta inh-1 7.94µM*, PGK validate 14.6µM* and Pol eta inh-2 67.5*.
For O=C(/C=C/c1ccccc1[N+](=O)[O-])N1CCc2ccccc2C1 the results were WRN helicase inh-1 -3.4%, POLB inh 32.5%, PI5P4K alpha inh 4.6, Pol iota inh 13.5%, Pol kappa inh-1 8.0% and Pol eta inh-1 -12.6%.
`O=C(CSc1nnc(-c2cnccn2)n1Cc1ccco1)c1ccc(Cl)cc1` gave WRN helicase inh-1 inconclusive, POLB inh -0.2%, Pol iota inh inconclusive, Pol kappa inh-1 -8.1%, Pol eta inh-1 -4.1%, WRN helicase inh-2 -12.5%, TO DNA binding -17.4% and BLM counter -22.6%.
Cc1c(N=Nc2c(-c3ccc([N+](=O)[O-])cc3)[nH]n(C(N)=S)c2=O)cccc1[N+](=O)[O-] was read as WRN helicase inh-1 inconclusive, POLB inh -20.9%, PI5P4K alpha inh -62.5*, Pol iota inh inconclusive, Pol kappa inh-1 inconclusive, Pol eta inh-1 50.1µM*, Pol iota confirm inconclusive and Pol eta inh-2 inconclusive.
`O=C1/C(=C/c2ccc(O)c([N+](=O)[O-])c2)SC(=S)N1Cc1ccccc1` gave WRN helicase inh-1 -10.5%, POLB inh -3.1%, PI5P4K alpha inh -7.5, Pol iota inh 32.2%, Pol kappa inh-1 -4.9% and Pol eta inh-1 inconclusive.
`CC1(C2CC2)NC(=O)N(CC(=O)NCc2ccc(Cl)cc2Cl)C1=O` (stereo unspecified) gave WRN helicase inh-1 1.9%, PI5P4K alpha inh 0.9, Pol iota inh 1.9%, Pol kappa inh-1 0.0% and Pol eta inh-1 0.0%.
For Cc1nc2ccc(C(=O)O)cc2c2c1CC(C)S2 (stereo unspecified) the results were WRN helicase inh-1 31.6µM*, POLB inh 22.4µM*, PI5P4K alpha inh -7.2, Pol iota inh 5.01µM*, Pol kappa inh-1 31.6µM*, Pol eta inh-1 2.51µM*, Pol iota confirm 18.9*, Pol eta inh-2 9.53*, WRN helicase inh-2 19.2µM*, TO DNA binding -17.6% and BLM counter inconclusive.
O=C(O)Cc1ccc(N=Nc2c(O)c(C(=O)O)cc3ccccc23)cc1 was read as WRN helicase inh-1 25.1µM*, POLB inh 31.6µM*, PI5P4K alpha inh -73.4*, Pol iota inh 7.94µM*, Pol kappa inh-1 inconclusive, Pol eta inh-1 7.08µM*, Pol iota confirm 21.2*, Pol eta inh-2 21.3*, WRN helicase inh-2 19.2µM*, TO DNA binding inconclusive and BLM counter 17.1µM*.
For COC(=O)c1ccccc1NC(=O)CCS(=O)(=O)c1ccc(Br)cc1 the results were WRN helicase inh-1 25.1µM*, POLB inh 2.51µM*, PI5P4K alpha inh inconclusive, Pol iota inh -99.4%, Pol kappa inh-1 20µM*, Pol eta inh-1 3.55µM*, PGK validate inconclusive, Pol iota confirm 21.2*, Pol kappa inh-2 15*, Pol eta inh-2 26.9*, WRN helicase inh-2 9.61µM*, TO DNA binding -8.4% and BLM counter 2.41µM*.

Source: PubChem
